# Measured values from the supplement of paper PMC10037445.
# The full ranking holds about 2,900 compounds; the median of “NF-kB SEAP reporter activity, fold change vs agonist alone” is about 0.99, and the highest 2% start at about 2.6. The full list was thinned out, with the highest values kept by preference.
# Tests used:
# RAW-Dual [1] = test: NF-kB SEAP reporter activity, fold change vs agonist alone; cytotoxicity flag (confluency mask): not cytotoxic; higher = enhanced NF-kB activity
# Summary of the method: (§1)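 Supernatant from RAW-Dual macrophages was read after 20 hours for IRF by QuantiLuc luminescence and for NF-κB by QuantiBlue absorbance at 620 nm. The cells (50,000 cells/well in DMEM, 384-well plates, 37 °C, 5% CO2) had received 50 nL of library stock by pin tool and, 1 h later, a PRR agonist. Reporter activity is expressed relative to agonist-alone wells as fold change, and wells were flagged cytotoxic if IncuCyte confluency was under 70% of agonist controls in both mask sets.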
# RAW-Dual [2] = test: NF-kB SEAP reporter activity, fold change vs agonist alone; higher = enhanced NF-kB activity; conditions: library stock concentration (final ~1000-fold dilution): 10 mM
# Summary of the method: as §1
# RAW-Dual [3] = test: NF-kB SEAP reporter activity, fold change vs agonist alone; cytotoxicity flag (confluency mask): cytotoxic (confluency <70% of control); higher = enhanced NF-kB activity
# Summary of the method: as §1
# [4] = agonist: ODN 1826 (TLR9) 0.5 ug/mL
# [5] = agonist: Pam2CSK4 (TLR2/6) 0.1 ug/mL
# [6] = agonist: Pam3CSK4 (TLR2/1) 0.1 ug/mL
# [7] = cytotoxicity flag (confluency mask): cytotoxic (confluency <70% of control), agonist: Imiquimod (TLR7) […]
# [8] = cytotoxicity flag (confluency mask): cytotoxic (confluency <70% of control), agonist: MPLA (TLR4) […]
# [9] = cytotoxicity flag (confluency mask): not cytotoxic, agonist: Imiquimod (TLR7) […]
# [10] = cytotoxicity flag (confluency mask): not cytotoxic, agonist: MPLA (TLR4) […]
smiles,measurement,setting,value
COc1cc(C(=O)O)ccc1NC(=O)C1NC(CC(C)(C)C)C(C#N)(c2ccc(Cl)cc2F)C1c1cccc(Cl)c1F (stereo not given) (library stock concentration (final ~1000-fold dilution): 10 mM),NF-kB SEAP reporter activity,RAW-Dual [1]; agonist: LPS (TLR4) 0.1 ug/mL,0.272
same,NF-kB SEAP reporter activity,RAW-Dual [1]; [4],0.436
same,NF-kB SEAP reporter activity,RAW-Dual [1]; [5],0.145
same,NF-kB SEAP reporter activity,RAW-Dual [1]; [6],0.285
CC(C)(C)CC1NC(C(=O)NC2CCC(O)CC2)C(c2cccc(Cl)c2F)C12C(=O)Nc1cc(Cl)ccc12 (stereo not given),NF-kB SEAP reporter activity,RAW-Dual [2]; [7],1.55
same,NF-kB SEAP reporter activity,RAW-Dual [2]; [8],2.25
COc1cc(C(=O)O)ccc1NC(=O)C1NC(CC(C)(C)C)C(C#N)(c2ccc(Cl)cc2F)C1c1cccc(Cl)c1F (stereo not given),NF-kB SEAP reporter activity,RAW-Dual [2]; [9],0.74
same,NF-kB SEAP reporter activity,RAW-Dual [2]; [10],0.697
CC(C)(C)CC1NC(C(=O)NC2CCC(O)CC2)C(c2cccc(Cl)c2F)C12C(=O)Nc1cc(Cl)ccc12 (stereo not given) (library stock concentration (final ~1000-fold dilution): 10 mM),NF-kB SEAP reporter activity,RAW-Dual [3]; agonist: LPS (TLR4) 0.1 ug/mL,3.05
same,NF-kB SEAP reporter activity,RAW-Dual [3]; [4],2.82
same,NF-kB SEAP reporter activity,RAW-Dual [3]; [5],0.884
same,NF-kB SEAP reporter activity,RAW-Dual [3]; [6],1.21
CC(=O)OC1(C(C)=O)CCC2C3C=C(Cl)C4=CC(=O)C5CC5C4(C)C3CCC21C (stereo not given),NF-kB SEAP reporter activity,RAW-Dual [2]; [9],1.26
same,NF-kB SEAP reporter activity,RAW-Dual [2]; [10],1.21
CC(=O)OC1(C(C)=O)CCC2C3C=C(Cl)C4=CC(=O)C5CC5C4(C)C3CCC21C (stereo not given) (library stock concentration (final ~1000-fold dilution): 10 mM),NF-kB SEAP reporter activity,RAW-Dual [1]; agonist: LPS (TLR4) 0.1 ug/mL,1.2
same,NF-kB SEAP reporter activity,RAW-Dual [1]; [4],1.01
same,NF-kB SEAP reporter activity,RAW-Dual [1]; [5],0.777
same,NF-kB SEAP reporter activity,RAW-Dual [1]; [6],1.08
CC1CCC2C(C)C(OC(=O)CCC(=O)O)OC3OC4(C)CCC1C32OO4 (stereo not given) (library stock concentration (final ~1000-fold dilution): 10 mM),NF-kB SEAP reporter activity,RAW-Dual [1]; agonist: LPS (TLR4) 0.1 ug/mL,5.12
same,NF-kB SEAP reporter activity,RAW-Dual [1]; [4],1.67
same,NF-kB SEAP reporter activity,RAW-Dual [1]; [5],1.02
same,NF-kB SEAP reporter activity,RAW-Dual [1]; [6],1.44
C[C@H]1[C@@H](O)O[C@@H]2OC3(C)CC[C@H]4[C@H](C)CC[C@@H]1[C@@]24OO3 (library stock concentration (final ~1000-fold dilution): 10 mM),NF-kB SEAP reporter activity,RAW-Dual [1]; agonist: LPS (TLR4) 0.1 ug/mL,3.41
same,NF-kB SEAP reporter activity,RAW-Dual [1]; [4],1.13
same,NF-kB SEAP reporter activity,RAW-Dual [1]; [5],1.1
same,NF-kB SEAP reporter activity,RAW-Dual [1]; [6],0.848
CC1CCC2C(C)C(OC(=O)CCC(=O)O)OC3OC4(C)CCC1C32OO4 (stereo not given),NF-kB SEAP reporter activity,RAW-Dual [2]; [9],1.84
same,NF-kB SEAP reporter activity,RAW-Dual [2]; [10],2.5
C[C@H]1[C@@H](O)O[C@@H]2OC3(C)CC[C@H]4[C@H](C)CC[C@@H]1[C@@]24OO3,NF-kB SEAP reporter activity,RAW-Dual [2]; [9],1.32
same,NF-kB SEAP reporter activity,RAW-Dual [2]; [10],1.97
Nc1nonc1/C(=N\O)Nc1ccc(F)c(Cl)c1 (library stock concentration (final ~1000-fold dilution): 10 mM),NF-kB SEAP reporter activity,RAW-Dual [1]; agonist: LPS (TLR4) 0.1 ug/mL,1.01
same,NF-kB SEAP reporter activity,RAW-Dual [1]; [4],0.882
same,NF-kB SEAP reporter activity,RAW-Dual [1]; [5],0.938
same,NF-kB SEAP reporter activity,RAW-Dual [1]; [6],0.585
Nc1nonc1/C(=N\O)Nc1ccc(F)c(Cl)c1,NF-kB SEAP reporter activity,RAW-Dual [2]; [9],0.904
same,NF-kB SEAP reporter activity,RAW-Dual [2]; [10],0.933
COc1ccc2cc1Oc1ccc(cc1)CC1c3c(cc4c(c3Oc3cc5c(cc3OC)CCN(C)C5C2)OCO4)CCN1C (stereo not given) (library stock concentration (final ~1000-fold dilution): 10 mM),NF-kB SEAP reporter activity,RAW-Dual [3]; agonist: LPS (TLR4) 0.1 ug/mL,1.44
same,NF-kB SEAP reporter activity,RAW-Dual [3]; [4],0.251
same,NF-kB SEAP reporter activity,RAW-Dual [3]; [5],1.42
same,NF-kB SEAP reporter activity,RAW-Dual [3]; [6],1.01
COc1ccc2cc1Oc1ccc(cc1)CC1c3c(cc4c(c3Oc3cc5c(cc3OC)CCN(C)C5C2)OCO4)CCN1C (stereo not given),NF-kB SEAP reporter activity,RAW-Dual [2]; [7],1.58
same,NF-kB SEAP reporter activity,RAW-Dual [2]; [8],2.32
CN1CCN(Cc2ccc(NC(=O)Nc3ccc(Oc4ccnc(N)n4)cc3)cc2C(F)(F)F)CC1,NF-kB SEAP reporter activity,RAW-Dual [2]; [7],0.146
same,NF-kB SEAP reporter activity,RAW-Dual [2]; [8],0.248
CN1CCN(Cc2ccc(NC(=O)Nc3ccc(Oc4ccnc(N)n4)cc3)cc2C(F)(F)F)CC1 (library stock concentration (final ~1000-fold dilution): 10 mM),NF-kB SEAP reporter activity,RAW-Dual [3]; agonist: LPS (TLR4) 0.1 ug/mL,0.293
same,NF-kB SEAP reporter activity,RAW-Dual [3]; [4],0.197
same,NF-kB SEAP reporter activity,RAW-Dual [3]; [5],0.0678
same,NF-kB SEAP reporter activity,RAW-Dual [3]; [6],0.129
OC1C=C2CCN3Cc4cc5c(cc4C(C1O)C23)OCO5 (stereo not given),NF-kB SEAP reporter activity,RAW-Dual [2]; [7],2.07
same,NF-kB SEAP reporter activity,RAW-Dual [2]; [8],1.61
